Consider 20 compounds from PubChem BioAssay.

Each structure is given as a SMILES string. A number with no mark means an inactive call. For some of these results: Results with a measured potency or affinity are listed apart. Activity calls are given as the source filed them. Unless noted, the rule behind the calls is not given here.

A short description of assay [1]: antimalarial activity against Dd2 strain (AID 2302;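 active = growth inhibition above 50% at the single 2 µM test dose, taken to imply half-maximal potency below 2 µM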;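 note: 0% = DMSO untreated growth and 100% = chloroquine plus artemisinin killed control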). The conditions noted are these: P. falciparum Dd2 in RBCs, LDH growth readout, 72 h; at 2 µM; hits give high values.
Assay [2] is described as follows: HepG2 cytotoxicity, primary screen, cytotoxicity control for P. falciparum antimalarial project, cell-based, ATP luminescence (AID 2303;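 active = inhibition above 50%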;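 note: 0% = DMSO wells and 100% = digitonin-killed cells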). The conditions noted are these: HepG2 viability, 24-48 h, at 10 µM, hits give high values.
Assay [3] concerns the target L-lactate dehydrogenase (Plasmodium falciparum (isolate CDC / Honduras)) (UniProt Q27743). Briefly: PfLDH activity inhibition – cell lysate, 3D7 strain, counter-screen for P. falciparum growth inhibition project (AID 2304).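 Note: 0% = vehicle and 100% = reference inhibitor.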 The conditions noted are these: P. falciparum 3D7 crude extract, LDH APAD/NBT absorbance; at 2 µM; hits give high values. (The purpose of a counterscreen is to sort out artefacts and off-target activity.)

A short description of assay [4]: inhibition of 3D7 malaria parasite growth – strain 3D7 (AID 2306).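 Note: 0% = DMSO wells and 100% = chloroquine plus artemisinin control wells.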 The conditions noted are these: P. falciparum 3D7 erythrocytic growth, LDH absorbance, 72 h; at 2 µM; hits give high values.
In assay [5] the target is Calcium-dependent protein kinase 1 (Plasmodium falciparum (isolate 3D7)) (UniProt P62344). The assay can be described thus: PfCDPK1 kinase inhibitors, biochemical, TCAMS library (AID 1159585; cut-off not given, nearly all actives have IC50 up to about 0.98 µM;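 note: inhibitors leave more ATP so luminescence rises with inhibition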). The conditions noted are these: recombinant PfCDPK1, Kinase-Glo ATP depletion luminescence. A general note: In Kinase-Glo more light means more ATP remaining.
Calcium-dependent protein kinase 1 (Plasmodium falciparum (isolate 3D7)), sequence (P62344 whole entry, looked up): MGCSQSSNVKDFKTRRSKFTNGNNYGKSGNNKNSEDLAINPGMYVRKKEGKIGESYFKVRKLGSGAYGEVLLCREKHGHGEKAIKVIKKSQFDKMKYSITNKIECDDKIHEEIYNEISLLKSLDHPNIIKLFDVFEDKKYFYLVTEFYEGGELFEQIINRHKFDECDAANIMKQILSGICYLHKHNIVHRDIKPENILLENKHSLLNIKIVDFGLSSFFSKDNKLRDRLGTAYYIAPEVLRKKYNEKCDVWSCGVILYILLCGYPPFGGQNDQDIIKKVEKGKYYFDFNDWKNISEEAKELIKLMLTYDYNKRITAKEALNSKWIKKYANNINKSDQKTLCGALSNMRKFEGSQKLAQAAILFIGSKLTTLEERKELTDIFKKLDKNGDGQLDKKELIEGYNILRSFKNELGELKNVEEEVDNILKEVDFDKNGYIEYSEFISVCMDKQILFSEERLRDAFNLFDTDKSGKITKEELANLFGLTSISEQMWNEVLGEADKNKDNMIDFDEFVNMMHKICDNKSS
For assay [6], the target named is Plasmodium falciparum protein kinase 6 (PK6, PF3D7_1337100) (UniProt Q8IDW1). Briefly: PfPK6 kinase inhibitors, biochemical, TCAMS library (AID 1159586). The conditions noted are these: recombinant PfPK6, Kinase-Glo ATP depletion luminescence.
Plasmodium falciparum protein kinase 6 (PK6, PF3D7_1337100), sequence (Q8IDW1 1-305): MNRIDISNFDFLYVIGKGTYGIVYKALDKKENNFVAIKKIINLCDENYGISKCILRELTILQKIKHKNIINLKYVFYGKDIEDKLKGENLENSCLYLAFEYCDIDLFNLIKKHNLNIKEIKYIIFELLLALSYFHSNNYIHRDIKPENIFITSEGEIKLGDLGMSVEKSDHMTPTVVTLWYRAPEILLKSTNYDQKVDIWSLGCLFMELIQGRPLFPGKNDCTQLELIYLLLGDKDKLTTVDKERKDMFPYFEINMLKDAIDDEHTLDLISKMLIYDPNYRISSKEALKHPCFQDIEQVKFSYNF
For assay [7], the target named is Protein kinase 7 (PK7), Plasmodium falciparum 3D7 (PF3D7_0213400) (UniProt Q7YTF7). Briefly: inhibition of Plasmodium PK7 catalytic activity – biochemical, TCAMS antimalarial set, Kinase-Glo luminescence (AID 1159587). The conditions noted are these: recombinant PfPK7, Kinase-Glo ATP depletion luminescence.
Protein kinase 7 (PK7), Plasmodium falciparum 3D7 (PF3D7_0213400), sequence (Q7YTF7 1-343): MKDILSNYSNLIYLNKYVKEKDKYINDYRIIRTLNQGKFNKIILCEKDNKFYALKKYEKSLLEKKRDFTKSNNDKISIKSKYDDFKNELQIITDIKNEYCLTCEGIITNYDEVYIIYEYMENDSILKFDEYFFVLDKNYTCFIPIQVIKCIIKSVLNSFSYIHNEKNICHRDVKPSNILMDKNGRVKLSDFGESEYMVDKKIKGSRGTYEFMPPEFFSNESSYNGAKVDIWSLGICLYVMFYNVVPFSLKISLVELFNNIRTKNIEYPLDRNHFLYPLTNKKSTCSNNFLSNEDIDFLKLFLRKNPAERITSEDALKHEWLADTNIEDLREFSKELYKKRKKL
The target of assay [8] is Calcium-dependent protein kinase 4 (Plasmodium falciparum (isolate 3D7)) (UniProt Q8IBS5). The assay can be described thus: PfCDPK4 kinase inhibitors, biochemical, TCAMS library (AID 1159588; cut-off not given, nearly all actives have IC50 up to about 0.91 µM). The conditions noted are these: recombinant PfCDPK4, Kinase-Glo ATP depletion luminescence.
Calcium-dependent protein kinase 4 (Plasmodium falciparum (isolate 3D7)), sequence (Q8IBS5 whole entry, looked up): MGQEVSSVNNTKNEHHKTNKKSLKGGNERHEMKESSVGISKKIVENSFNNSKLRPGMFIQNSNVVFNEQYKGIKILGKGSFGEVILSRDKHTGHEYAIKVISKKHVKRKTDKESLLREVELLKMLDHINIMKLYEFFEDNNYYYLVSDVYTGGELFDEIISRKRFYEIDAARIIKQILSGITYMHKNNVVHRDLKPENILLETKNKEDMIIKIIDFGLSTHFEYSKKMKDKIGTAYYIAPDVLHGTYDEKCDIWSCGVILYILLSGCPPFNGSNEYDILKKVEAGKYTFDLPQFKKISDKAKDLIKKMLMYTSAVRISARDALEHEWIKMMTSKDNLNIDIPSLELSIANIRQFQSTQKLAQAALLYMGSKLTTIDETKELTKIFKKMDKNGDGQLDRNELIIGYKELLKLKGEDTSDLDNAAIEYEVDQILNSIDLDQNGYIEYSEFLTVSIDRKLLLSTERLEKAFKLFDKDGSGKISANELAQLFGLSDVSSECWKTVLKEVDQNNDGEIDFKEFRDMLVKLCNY

L-lactate dehydrogenase (Plasmodium falciparum (isolate CDC / Honduras)), sequence (Q27743 whole entry, looked up): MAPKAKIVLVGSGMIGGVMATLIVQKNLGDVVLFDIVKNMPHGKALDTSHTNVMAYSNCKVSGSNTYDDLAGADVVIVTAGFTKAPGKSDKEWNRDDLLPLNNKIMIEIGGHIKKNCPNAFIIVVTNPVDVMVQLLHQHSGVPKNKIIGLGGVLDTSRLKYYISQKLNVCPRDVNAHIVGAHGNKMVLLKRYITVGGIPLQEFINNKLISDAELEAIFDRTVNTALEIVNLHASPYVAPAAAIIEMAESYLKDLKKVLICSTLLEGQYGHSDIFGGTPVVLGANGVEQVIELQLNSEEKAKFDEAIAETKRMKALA

As for `COc1ccc(CNCCCCCNCc2ccc(Cl)c(Cl)c2)cc1Cl`, the figures for the growth inhibition in assay [1] and in assay [4] were 43% and 98% (active), respectively. Besides, the inhibition (usually the change of the read-out against control, counted positive when it falls) in assay [2] was 42%; in assay [3], 0%. Moreover, the result in assay [5], in assay [6], in assay [7] and in assay [8] was inactive.
Take `CN1CCN(c2ccc(Nc3nc(N)c4ccn(C5CCC5)c4n3)cc2)CC1`: the growth inhibition in assay [1] is 47%; in assay [4], 93% (active). For the same compound, the results for the inhibition in assay [2] and in assay [3] were -3% and 2%, respectively. Also, the outcome in assay [5], in assay [6], in assay [7] and in assay [8] was inactive.
For `O=[N+]([O-])c1ccc(N2CCCN(C(=S)Nc3ccc(F)cc3Br)CC2)nc1`, the growth inhibition in assay [1] was 99% (active); in assay [4], 100% (active). Moreover, the inhibition in assay [2] is 4%; in assay [3], -3%. For the same compound, the result in assay [5], in assay [6], in assay [7] and in assay [8] was inactive.
In the case of `Cc1cccc2[nH]c(-c3cccc(-c4ccc(NC(=O)C5CC(=O)Nc6ccccc65)cc4)c3)nc12` (stereo not given), the growth inhibition was 56% (active) in assay [1] and 87% (active) in assay [4]. Besides, the values for the inhibition in assay [2] and in assay [3] were 15% and 3%, respectively. The result in assay [5], in assay [6], in assay [7] and in assay [8] was inactive.
As to `CCc1ccc(-c2nc3cc(NC(=O)c4cc([N+](=O)[O-])cc([N+](=O)[O-])c4)ccc3o2)cc1`, the figures for the growth inhibition in assay [1] and in assay [4] were 12% and 93% (active), respectively. Moreover, the values for the inhibition in assay [2] and in assay [3] were 12% and 2%, respectively. The outcome in assay [5], in assay [6], in assay [7] and in assay [8] was inactive.
As for `Cc1ccccc1C1CCN(C2CCC(NC(=O)c3cc(-c4ccccc4)oc3C)CC2)CC1` (stereo not given), the growth inhibition in assay [1] was 32%; in assay [4], 100% (active). The figures for the inhibition in assay [2] and in assay [3] were 46% and 0%, respectively. The result in assay [5], in assay [6], in assay [7] and in assay [8] was inactive.
As for `COc1ccc2nccc(N3CCC(CCNCc4cc5c(cn4)OCCO5)CC3)c2n1`, the results for the growth inhibition in assay [1] and in assay [4] were 101% (active) and 100% (active), respectively. Moreover, the figures for the inhibition in assay [2] and in assay [3] were 18% and 7%, respectively. Moreover, the result in assay [5], in assay [6], in assay [7] and in assay [8] was inactive.
`Cc1cnc(CNCc2ccc(S(=O)(=O)Nc3ccc(Oc4cccc(Cl)c4)cc3)cc2)cn1`: the growth inhibition in assay [1] is -1%; in assay [4] it was 97% (active). The inhibition was 4% in assay [2] and 7% in assay [3]. Also, the result in assay [5], in assay [6], in assay [7] and in assay [8] was inactive.
On to `FC(F)(F)c1ccc2nc(-c3cccc(-c4ccc(CNCC5CCCO5)cc4)c3)[nH]c2c1` (stereo not given), for which the growth inhibition in assay [1] and in assay [4] was 99% (active) each time. Besides, the inhibition is 29% in assay [2] and -7% in assay [3]. Moreover, the result in assay [5], in assay [6], in assay [7] and in assay [8] was inactive.
As for `CCN(CC)CCN(Cc1ccc(-c2ccc(Cl)cc2)cc1)C(=O)Cn1c(CCc2cccc(F)c2F)nc(=O)c2ccccc21`, the results for the growth inhibition in assay [1] and in assay [4] were 75% (active) and 101% (active), respectively. The inhibition in assay [2] is 45%; in assay [3], -4%. In addition, the outcome in assay [5], in assay [6], in assay [7] and in assay [8] was inactive.
With `CCc1ccc(CNCC(CCNc2cc(=O)c3ccccc3[nH]2)NCc2cc(Br)cc(Br)c2)o1` (stereo not given), the growth inhibition in assay [1] is 92% (active); in assay [4], 100% (active). For the same compound, the figures for the inhibition in assay [2] and in assay [3] were -11% and 1%, respectively. Moreover, the result in assay [5], in assay [6], in assay [7] and in assay [8] was inactive.
On to `COc1cccc(-c2ccc(C(=O)NC3CCN(Cc4ccc(N(C)C)cc4)CC3)s2)c1`, for which the growth inhibition in assay [1] was 20%; in assay [4], 81% (active). In addition, the inhibition is 8% in assay [2] and -1% in assay [3]. The outcome in assay [5], in assay [6], in assay [7] and in assay [8] was inactive.
In the case of `CC1CCCC(NC(=O)CCOc2ccccc2)C1` (stereo not given), the growth inhibition was 32% in assay [1] and 96% (active) in assay [4]. For the same compound, the inhibition in assay [2] is -14%; in assay [3], -2%. Further, the result in assay [5], in assay [6], in assay [7] and in assay [8] was inactive.
Regarding `CCCN1CCC(NCc2cn(C)nc2-c2ccc(Oc3ccccc3)cc2)CC1`, the growth inhibition in assay [1] is 44%; in assay [4], 88% (active). The results for the inhibition in assay [2] and in assay [3] were 34% and -3%, respectively. In addition, the outcome in assay [5], in assay [6], in assay [7] and in assay [8] was inactive.
`O=C(NC1CC1)c1cnc(N2CCC(Cc3ccccc3)CC2)c(Cl)c1`: the growth inhibition in assay [1] and in assay [4] was 96% (active) throughout. The inhibition in assay [2] is 10%; in assay [3], -2%. For the same compound, the outcome in assay [5], in assay [6], in assay [7] and in assay [8] was inactive.
Regarding `O=C(Nc1ccncc1)Nc1ccc2c(c1)CCN(C1CCC1)CC2`, the growth inhibition in assay [1] was 4%; in assay [4] it was 87% (active). Also, the inhibition in assay [2] is -1%; in assay [3], 4%. Further, the result in assay [5], in assay [6], in assay [7] and in assay [8] was inactive.
Take `O=C(NCc1cccc(CN2CCOCC2)c1)c1cc(Br)cc(N2CCN(c3ccncc3)CC2)c1`: the growth inhibition in assay [1] is 29%; in assay [4] it was 99% (active). Moreover, the results for the inhibition in assay [2] and in assay [3] were 25% and -2%, respectively. Besides, the result in assay [5], in assay [6], in assay [7] and in assay [8] was inactive.
For `O=C(Nc1ccc(-c2ccc(-c3nc4ccccc4[nH]3)s2)cc1)Nc1ccc(Cl)c(Cl)c1`, the growth inhibition in assay [1] is 99% (active); in assay [4], 102% (active). Also, the inhibition in assay [2] was 89% (active); in assay [3], 2%. For the same compound, the result in assay [5], in assay [6], in assay [7] and in assay [8] was inactive.
Turning to `Cc1[nH]c(C)c(-c2ccc(OCc3ccc(F)cc3)cc2)c(=O)c1Br`, the figures for the growth inhibition in assay [1] and in assay [4] were 97% (active) and 98% (active), respectively. In addition, the inhibition is 16% in assay [2] and -2% in assay [3]. Besides, the outcome in assay [5], in assay [6], in assay [7] and in assay [8] was inactive.
As for `Nc1ncc(-c2ccccc2)cc1-c1nc2cc(Cl)c(F)cc2[nH]1`, the values for the growth inhibition in assay [1] and in assay [4] were 91% (active) and 101% (active), respectively. In addition, the figures for the inhibition in assay [2] and in assay [3] were 37% and 1%, respectively. Further, the result in assay [5], in assay [6], in assay [7] and in assay [8] was inactive.
